# In the supplement of paper PMC7366291:
# Structures can show the parent of a compound that is named as a salt. ± gives the standard deviation or the standard deviation of the averaged measurements.
# Experiments:
# Conditions in all cases: 25 µM; exposure: 24-48 hpf
# [1] = tested on: Danio rerio Tg(wt1b:EGFP) embryo, pronephros; assay: glomerular separation, fold change vs DMSO control; higher = glomeruli further apart (abnormal)
# Summary of the method: (§1)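 Each feature value is a fold change relative to the mean of same-day DMSO-treated embryos. Embryos of the Tg(wt1b:EGFP) zebrafish line, dechorionated, received 25 μM compound in 0.5% DMSO from 24 to 48 hpf at 28.5°C, in HEPES-buffered E3 with 0.003% PTU. Distances and angles were computed by a Fiji macro from 16 manually set reference points on maximum projections of dorsal pronephros images, and values beyond 2 SD of the feature mean were removed.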
# [2] = tested on: Danio rerio Tg(wt1b:EGFP) embryo, pronephros; assay: glomerular width (mean of left and right), fold change vs DMSO control; higher = wider glomerulus
# Summary of the method: as §1
# [3] = tested on: Danio rerio Tg(wt1b:EGFP) embryo, pronephros; assay: fraction of imaged embryos annotated as normal kidney; higher = less nephrotoxic; extreme values may be limits of the assay
# Summary of the method: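 Dechorionated Tg(wt1b:EGFP) zebrafish embryos were exposed in 12-well plates to 25 μM compound in 0.5% DMSO, 5 mM HEPES-buffered E3 with 0.003% PTU, from 24 to 48 hpf at 28.5°C. Tricaine-anaesthetised larvae were oriented dorsally in agarose-filled 96-well plates, and pronephroi were imaged by widefield fluorescence (470 nm, 10 z-slices). Each embryo was manually annotated from maximum projections. The read-out is the fraction of embryos per treatment assigned to the normal-kidney category.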
# [4] = tested on: Danio rerio Tg(wt1b:EGFP) embryo, pronephros; assay: pronephric angle neck segment to proximal convoluted tubule (mean of left and right), fold change vs DMSO control; higher = larger pronephric angle
# Summary of the method: as §1
Compound,glomerular separation [1],glomerular width [2],fraction of imaged embryos annotated as normal kidney [3],pronephric angle neck segment [4]
CO/N=C(\C(=O)N[C@@H]1C(=O)N2C(C(=O)OC(C)OC(C)=O)=C(COC(N)=O)CS[C@H]12)c1ccco1 (stereo not given in full) [Cefuroxime axetil],1.21 ± 0.5,1.02 ± 0.023,0.917,1.04 ± 0.088
C#CCN(C)Cc1ccccc1 [Pargyline hydrochloride],1.04 ± 0.29,1.09 ± 0.052,0.833,0.95 ± 0.015
CCOC(=O)[N-]c1c[n+](N2CCOCC2)no1 [Molsidomine],0.9 ± 0.41,0.9963 ± 0.0028,0.833,0.982 ± 0.013
CCN(CC)C(=O)C1(c2ccccc2)CC1CN (stereo not given) [Milnacipran hydrochloride],0.724 ± 0.23,1.19 ± 0.037,1,0.9653 ± 0.008
O=C(O)[C@H]1/C(=C/CO)O[C@@H]2CC(=O)N21 [Clavulanate potassium salt],0.835 ± 0.22,1.04 ± 0.032,0.833,1.001 ± 0.00045
CCN1CCN(C(=O)N[C@@H](C(=O)N[C@@H]2C(=O)N3[C@@H]2SC(C)(C)[C@@H]3C(=O)O)c2ccccc2)C(=O)C1=O [Piperacillin sodium salt],1.07 ± 0.47,0.991 ± 0.063,0.667,1.01 ± 0.046
CN(C/C=C/C#CC(C)(C)C)Cc1cccc2ccccc12 [Terbinafine],1.03 ± 0.34,1 ± 0.012,1,1.01 ± 0.025
Nc1ccc(/N=N/c2ccccc2)c(N)n1 [Phenazopyridine hydrochloride],1.27 ± 0.52,0.979 ± 0.025,0.583,1.101 ± 0.01
c1cnc(N2CCN(Cc3ccc4c(c3)OCO4)CC2)nc1 [Piribedil hydrochloride],1.01 ± 0.4,0.962 ± 0.028,0.833,1.01 ± 0.055
COCCCOc1ccnc(C[S+]([O-])c2nc3ccccc3[nH]2)c1C (stereo not given) [Rabeprazole Sodium salt],0.694 ± 0.27,1.01 ± 0.019,0.75,1.11 ± 0.019
C[C@]12C=CC(=O)C=C1CC[C@@H]1[C@@H]2C(=O)C[C@@]2(C)[C@H]1CC[C@]2(O)C(=O)CO [Prednisone],1.19 ± 0.48,0.972 ± 0.03,0.833,1.08 ± 0.065
COc1ccc(/C=C/C(=O)Nc2ccccc2C(=O)O)cc1OC [Tranilast],2.14 ± 1.2,1.08 ± 0.049,0.583,1.139 ± 0.0021
O=C(O)Cc1sc(-c2ccccc2)nc1-c1ccc(Cl)cc1 [Fentiazac],6.56 ± 3.2,0.503 ± 0.018,0,1.75 ± 0.059
CC(C)(Sc1cc(C(C)(C)C)c(O)c(C(C)(C)C)c1)Sc1cc(C(C)(C)C)c(O)c(C(C)(C)C)c1 [Probucol],0.815 ± 0.18,0.925 ± 0.06,1,0.928 ± 0.023
CC(CN1c2ccccc2Sc2ccccc21)N(C)C (stereo not given) [Promethazine hydrochloride],0.666 ± 0.15,0.9984 ± 0.0084,0.833,0.994 ± 0.068
CCC[C@@H]1C[C@@H](C(=O)N[C@@H]([C@H]2O[C@H](SC)[C@H](O)[C@@H](O)[C@H]2O)[C@H](C)Cl)N(C)C1 [Clindamycin hydrochloride],0.862 ± 0.2,0.964 ± 0.053,0.917,0.995 ± 0.013
CN1CCCC(n2nc(Cc3ccc(Cl)cc3)c3ccccc3c2=O)CC1 (stereo not given) [Azelastine hydrochloride],0.737 ± 0.21,0.885 ± 0.04,1,1.11 ± 0.024
CN1[C@@H]2CC[C@H]1C[C@@H](OC(=O)c1c[nH]c3ccccc13)C2 [Tropisetron hydrochloride],1.8 ± 0.91,1.02 ± 0.051,0.667,1.06 ± 0.067
CC(C)NCC(O)COc1cccc2[nH]ccc12 (stereo not given) [Pindolol],0.674 ± 0.2,0.901 ± 0.021,0.909,0.984 ± 0.025
CN1CCN(C(c2ccccc2)c2ccc(Cl)cc2)CC1 (stereo not given) [Chlorcyclizine hydrochloride],1.13 ± 0.62,0.995 ± 0.017,0.917,0.966 ± 0.022
COc1cc(Cc2cnc(N)nc2N)cc(OC)c1OC [Trimethoprim],1.48 ± 0.76,0.986 ± 0.013,0.727,1.05 ± 0.063
COc1ccc2[nH]c([S+]([O-])Cc3ncc(C)c(OC)c3C)nc2n1 (stereo not given) [Tenatoprazole],1.61 ± 0.86,0.93 ± 0.064,0.917,1.17 ± 0.069
C/C(=C(\CCOP(=O)(O)O)SC(=O)c1ccccc1)N(C=O)Cc1cnc(C)nc1N [Benfotiamine],1.54 ± 0.89,0.995 ± 0.021,0.75,0.949 ± 0.013
CC[N+](C)(C)c1cccc(O)c1 [Edrophonium chloride],1.26 ± 0.22,1.03 ± 0.026,0.833,0.876 ± 0.05
C=C1/C(=C\C=C2/CCC[C@]3(C)[C@@H]([C@H](C)/C=C/[C@@H](O)C4CC4)CC[C@@H]23)C[C@@H](O)C[C@@H]1O [Calcipotriene],1.01 ± 0.34,1.06 ± 0.012,0.75,0.89787 ± 0.00058
O=C(O)CCCC[C@@H]1SC[C@@H]2NC(=O)N[C@@H]21 [Biotin],0.993 ± 0.31,0.993 ± 0.043,0.917,1.02 ± 0.066
CCOC(=O)O[C@]1(C(=O)OCCl)CC[C@H]2[C@@H]3CCC4=CC(=O)C=C[C@]4(C)[C@H]3[C@@H](O)C[C@@]21C [Loteprednol etabonate],1.27 ± 0.56,0.884 ± 0.029,0.833,1.09 ± 0.042
CC(C(O)c1ccc(O)cc1)N1CCC(Cc2ccccc2)CC1 (stereo not given) [Ifenprodil tartrate],0.712 ± 0.33,1.04 ± 0.024,1,0.942 ± 0.089

Compound,glomerular separation [1],glomerular width [2],fraction of imaged embryos annotated as normal kidney [3],pronephric angle neck segment [4]
Cc1cc(C)nc(NS(=O)(=O)c2ccc(N)cc2)n1 [Sulfamethazine sodium salt],1.11 ± 0.43,1.08 ± 0.048,0.917,1.01 ± 0.031
CC1(C)O[C@@H]2C[C@H]3[C@@H]4C[C@H](F)C5=CC(=O)C=C[C@]5(C)[C@H]4[C@@H](O)C[C@]3(C)[C@]2(C(=O)CO)O1 [Flunisolide],1.26 ± 0.42,1.21 ± 0.018,0.667,0.92856 ± 0.0002
C[C@]12CCC(=O)C=C1C=C[C@@H]1[C@@H]2CC[C@@]2(C)[C@H]1CC[C@@]21CCC(=O)O1 [Canrenone],1.24 ± 0.51,0.798 ± 0.02,0.818,1.07 ± 0.031
COc1c(N2CCNC(C)C2)c(F)cc2c(=O)c(C(=O)O)cn(C3CC3)c12 (stereo not given) [Gatifloxacin],0.71 ± 0.24,1.02 ± 0.054,0.917,1 ± 0.04
CC(C)C(=O)OCC(=O)[C@@]12O[C@H](C3CCCCC3)O[C@@H]1C[C@H]1[C@@H]3CCC4=CC(=O)C=C[C@]4(C)[C@H]3[C@@H](O)C[C@@]12C [Ciclesonide],1.7 ± 0.91,0.937 ± 0.0044,0.333,1.06 ± 0.066
CCCc1ncc(C[n+]2ccccc2C)c(N)n1 [Amprolium hydrochloride],1.14 ± 0.19,0.936 ± 0.042,1,1 ± 0.018
C#C[C@]1(O)CC[C@H]2[C@@H]3[C@H](C)CC4=C(CCC(=O)C4)[C@H]3CC[C@@]21C [Tibolone],0.915 ± 0.4,0.908 ± 0.019,0.75,0.924 ± 0.078
CCN(CCCCOC(=O)c1ccc(OC)c(OC)c1)C(C)Cc1ccc(OC)cc1 (stereo not given) [Mebeverine hydrochloride],0.925 ± 0.3,0.986 ± 0.044,0.833,0.965 ± 0.017
Cc1cc(N)c2ccccc2[n+]1CCCCCCCCCC[n+]1c(C)cc(N)c2ccccc21 [Dequalinium dichloride],1 ± 0.33,1.02 ± 0.021,0.75,0.9864 ± 0.0034
Nc1nc(N)nc(-c2cc(Cl)ccc2Cl)n1 [Irsogladine maleate],1.11 ± 0.39,0.976 ± 0.016,0.909,1.07 ± 0.029
Cc1ccc(-c2ncc(Cl)cc2-c2ccc(S(C)(=O)=O)cc2)cn1 [Etoricoxib],0.967 ± 0.19,1.023 ± 0.0032,0.833,1.04 ± 0.042
Nc1ccc(S(=O)(=O)Nc2ccnn2-c2ccccc2)cc1 [Sulfaphenazole],1.06 ± 0.3,1.022 ± 0.0084,0.917,1.02 ± 0.024
COc1cc(NC(C)CCCN)c2ncccc2c1 (stereo not given) [Primaquine diphosphate],1.04 ± 0.21,1.04 ± 0.079,1,1.01 ± 0.074
Cc1cc(NC(=O)C2=C(O)c3ccccc3S(=O)(=O)N2C)no1 [Isoxicam],1.19 ± 0.55,1.04 ± 0.034,0.917,1.02 ± 0.036
O=C1CC2(CCCC2)CC(=O)N1CCCCN1CCN(c2ncccn2)CC1 [Buspirone hydrochloride],0.901 ± 0.35,1.02 ± 0.022,0.75,1.01 ± 0.034
Cc1cc(C(C)(C)C)c(O)c(C)c1CC1=NCCN1 [Oxymetazoline hydrochloride],1.08 ± 0.39,1.03 ± 0.078,0.833,0.976 ± 0.042
Nc1c(Br)cc(Br)cc1CN[C@H]1CC[C@H](O)CC1 [Ambroxol hydrochloride],1.05 ± 0.28,0.969 ± 0.036,1,1.003 ± 0.0037
CCCCCCCCNC(C)C(O)c1ccc(SC(C)C)cc1 (stereo not given) [Suloctidil],4.23 ± 2.2,0.877 ± 0.029,0,1.48 ± 0.033
N=C(N)NCc1cccc(I)c1 [Iobenguane sulfate],0.901 ± 0.19,1.02 ± 0.015,1,1.02 ± 0.035
Cc1ccc(NC(=O)c2ccc(CN3CCN(C)CC3)cc2)cc1Nc1nccc(-c2cccnc2)n1 [Imatinib],1.09 ± 0.42,0.9892 ± 0.0063,1,1.01 ± 0.018
c1ccc(CN(CC2=NCCN2)c2ccccc2)cc1 [Antazoline hydrochloride],1.08 ± 0.41,1.04 ± 0.016,0.833,0.9446 ± 0.00065
CCN1CCCC(OC(=O)C(c2ccccc2)c2ccccc2)C1 (stereo not given) [Piperidolate hydrochloride],0.836 ± 0.28,0.997 ± 0.01,0.75,0.98 ± 0.016
Cc1cccc(N(C)C(=S)Oc2ccc3ccccc3c2)c1 [Tolnaftate],2.28 ± 1.3,0.952 ± 0.03,0.75,1.05 ± 0.065
Nc1nc(O)c2ncn(CCC(CO)CO)c2n1 [Penciclovir],0.817 ± 0.31,1.01 ± 0.019,0.917,0.964 ± 0.05
c1ccc(CC2=NCCN2)cc1 [Tolazoline hydrochloride],0.955 ± 0.4,1.03 ± 0.053,0.667,0.949 ± 0.013
CC[C@H]1OC(=O)[C@H](C)[C@@H](O[C@H]2C[C@@](C)(OC)[C@@H](O)[C@H](C)O2)[C@H](C)[C@@H](O[C@@H]2O[C@H](C)C[C@H](N(C)C)[C@H]2O)[C@](C)(O)C[C@@H](C)/C(=N\OCOCCOC)[C@H](C)[C@@H](O)[C@]1(C)O [Roxithromycin],0.811 ± 0.45,1 ± 0.014,0.75,1.02 ± 0.03
NC12CC3CC(CC(C3)C1)C2 [Adamantamine fumarate],0.809 ± 0.31,1.07 ± 0.033,0.917,1.03 ± 0.013
